Experimental findings from ChEMBL document CHEMBL1961873, “Compounds: GSK PKIS; Assays: Nanosyn kinase panel” (2012) are described below.

Assay [1] deals with Sphingosine kinase 1 (Homo sapiens) (UniProt Q9NYA1). Particulars: at 1 µM.
The target in assay [2] is T1, Sphingosine kinase 2 (Homo sapiens) (UniProt Q9NRA0).
T1 sequence (whole entry): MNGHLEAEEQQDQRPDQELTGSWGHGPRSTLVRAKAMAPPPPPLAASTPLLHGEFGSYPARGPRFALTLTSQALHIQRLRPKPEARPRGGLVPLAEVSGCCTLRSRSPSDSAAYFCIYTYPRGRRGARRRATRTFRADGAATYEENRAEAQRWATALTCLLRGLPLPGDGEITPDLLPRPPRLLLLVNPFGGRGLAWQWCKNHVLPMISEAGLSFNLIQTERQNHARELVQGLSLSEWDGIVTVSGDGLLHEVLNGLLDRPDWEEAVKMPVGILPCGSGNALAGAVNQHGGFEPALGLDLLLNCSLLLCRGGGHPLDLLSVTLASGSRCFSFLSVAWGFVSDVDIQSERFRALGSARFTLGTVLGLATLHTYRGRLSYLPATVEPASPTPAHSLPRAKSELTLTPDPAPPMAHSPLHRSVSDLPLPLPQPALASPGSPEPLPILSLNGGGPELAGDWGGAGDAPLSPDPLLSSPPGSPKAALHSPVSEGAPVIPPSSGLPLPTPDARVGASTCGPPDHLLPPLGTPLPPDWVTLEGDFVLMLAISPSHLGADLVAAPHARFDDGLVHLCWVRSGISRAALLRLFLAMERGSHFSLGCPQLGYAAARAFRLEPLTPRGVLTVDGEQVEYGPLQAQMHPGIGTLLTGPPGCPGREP
Particulars: at 0.1 µM.

Assay [3] deals with T1, Sphingosine kinase 2 (Homo sapiens). Particulars: at 1 µM.
Assay [4] concerns the target Casein kinase II subunit alpha (Homo sapiens) (UniProt P68400). Conditions: at 0.1 µM.
Assay [5] has the same target. Particulars: at 1 µM.
For assay [6], the target named is T2, Inhibitor of nuclear factor kappa-B kinase subunit alpha (Homo sapiens) (UniProt O15111).
T2 sequence (whole entry): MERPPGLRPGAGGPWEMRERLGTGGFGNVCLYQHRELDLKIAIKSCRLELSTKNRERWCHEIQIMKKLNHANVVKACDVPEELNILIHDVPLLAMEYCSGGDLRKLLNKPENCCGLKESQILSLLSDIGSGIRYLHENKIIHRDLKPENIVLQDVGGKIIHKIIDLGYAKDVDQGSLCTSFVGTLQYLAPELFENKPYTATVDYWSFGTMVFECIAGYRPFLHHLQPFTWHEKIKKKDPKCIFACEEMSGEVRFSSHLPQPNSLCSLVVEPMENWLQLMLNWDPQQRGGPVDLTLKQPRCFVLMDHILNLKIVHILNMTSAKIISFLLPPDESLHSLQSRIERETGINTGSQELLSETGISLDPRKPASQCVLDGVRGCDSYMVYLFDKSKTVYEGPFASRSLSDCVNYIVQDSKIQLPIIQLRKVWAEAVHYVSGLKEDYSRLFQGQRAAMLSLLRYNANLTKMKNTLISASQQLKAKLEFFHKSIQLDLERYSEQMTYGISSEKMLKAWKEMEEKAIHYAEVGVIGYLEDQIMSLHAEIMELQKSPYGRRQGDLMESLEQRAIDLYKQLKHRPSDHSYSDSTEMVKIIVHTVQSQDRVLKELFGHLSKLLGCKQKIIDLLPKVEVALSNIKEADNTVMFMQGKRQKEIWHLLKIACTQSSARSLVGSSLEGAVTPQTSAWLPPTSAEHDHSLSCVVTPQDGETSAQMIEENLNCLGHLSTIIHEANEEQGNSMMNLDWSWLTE
Conditions: at 0.1 µM.

Assay [7] has as its target T2, Inhibitor of nuclear factor kappa-B kinase subunit alpha (Homo sapiens). Conditions: at 1 µM.
The target of assay [8] is T3, Inhibitor of nuclear factor kappa-B kinase subunit beta (Homo sapiens) (UniProt O14920).
T3 sequence (whole entry): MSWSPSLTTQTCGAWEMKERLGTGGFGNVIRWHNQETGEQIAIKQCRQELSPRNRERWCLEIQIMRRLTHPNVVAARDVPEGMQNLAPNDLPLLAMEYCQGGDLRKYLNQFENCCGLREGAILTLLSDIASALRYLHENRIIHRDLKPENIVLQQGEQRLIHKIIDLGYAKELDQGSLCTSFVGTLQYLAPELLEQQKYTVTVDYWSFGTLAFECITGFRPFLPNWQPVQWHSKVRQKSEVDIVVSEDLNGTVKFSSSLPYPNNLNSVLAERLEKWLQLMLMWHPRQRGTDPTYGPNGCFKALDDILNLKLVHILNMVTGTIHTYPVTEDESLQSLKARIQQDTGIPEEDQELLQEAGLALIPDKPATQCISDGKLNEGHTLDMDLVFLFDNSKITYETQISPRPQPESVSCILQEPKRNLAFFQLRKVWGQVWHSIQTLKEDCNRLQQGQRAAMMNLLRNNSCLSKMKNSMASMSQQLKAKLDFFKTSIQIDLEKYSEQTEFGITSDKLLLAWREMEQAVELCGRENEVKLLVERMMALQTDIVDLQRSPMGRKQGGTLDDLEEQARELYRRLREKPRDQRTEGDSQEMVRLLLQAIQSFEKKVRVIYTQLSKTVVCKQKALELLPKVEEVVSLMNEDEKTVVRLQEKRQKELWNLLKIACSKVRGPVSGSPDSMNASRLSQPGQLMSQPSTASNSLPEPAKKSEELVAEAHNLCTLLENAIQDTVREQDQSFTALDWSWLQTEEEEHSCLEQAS
Conditions: at 0.1 µM.

Assay [9] deals with T3, Inhibitor of nuclear factor kappa-B kinase subunit beta (Homo sapiens). Particulars: at 1 µM.
In assay [10] the target is T4, Inhibitor of nuclear factor kappa-B kinase subunit epsilon (Homo sapiens) (UniProt Q14164).
T4 sequence (whole entry): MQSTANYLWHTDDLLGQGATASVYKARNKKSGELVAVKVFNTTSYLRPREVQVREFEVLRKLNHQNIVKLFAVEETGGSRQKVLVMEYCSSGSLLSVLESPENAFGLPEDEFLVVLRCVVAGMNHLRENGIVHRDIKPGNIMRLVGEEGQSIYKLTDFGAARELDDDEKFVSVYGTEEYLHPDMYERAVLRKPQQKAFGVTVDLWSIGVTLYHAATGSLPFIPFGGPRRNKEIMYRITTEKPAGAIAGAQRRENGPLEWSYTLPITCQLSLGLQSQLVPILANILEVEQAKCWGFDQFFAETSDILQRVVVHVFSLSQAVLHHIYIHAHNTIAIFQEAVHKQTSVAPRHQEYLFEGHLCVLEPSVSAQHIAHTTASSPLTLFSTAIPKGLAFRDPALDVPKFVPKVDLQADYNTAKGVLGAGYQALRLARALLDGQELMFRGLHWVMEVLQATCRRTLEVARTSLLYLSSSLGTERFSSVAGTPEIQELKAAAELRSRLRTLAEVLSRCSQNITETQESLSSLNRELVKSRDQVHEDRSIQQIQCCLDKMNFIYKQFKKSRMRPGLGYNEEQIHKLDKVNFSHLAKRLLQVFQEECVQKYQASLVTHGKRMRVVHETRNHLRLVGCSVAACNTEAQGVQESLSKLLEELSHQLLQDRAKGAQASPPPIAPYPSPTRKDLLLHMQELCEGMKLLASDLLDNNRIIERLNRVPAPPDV
Conditions: at 0.1 µM.

For assay [11], the target named is T4, Inhibitor of nuclear factor kappa-B kinase subunit epsilon (Homo sapiens). Conditions: at 1 µM.
For assay [12], the target named is T5, Serine/threonine-protein kinase Nek1 (Homo sapiens) (UniProt Q96PY6).
T5 sequence (whole entry): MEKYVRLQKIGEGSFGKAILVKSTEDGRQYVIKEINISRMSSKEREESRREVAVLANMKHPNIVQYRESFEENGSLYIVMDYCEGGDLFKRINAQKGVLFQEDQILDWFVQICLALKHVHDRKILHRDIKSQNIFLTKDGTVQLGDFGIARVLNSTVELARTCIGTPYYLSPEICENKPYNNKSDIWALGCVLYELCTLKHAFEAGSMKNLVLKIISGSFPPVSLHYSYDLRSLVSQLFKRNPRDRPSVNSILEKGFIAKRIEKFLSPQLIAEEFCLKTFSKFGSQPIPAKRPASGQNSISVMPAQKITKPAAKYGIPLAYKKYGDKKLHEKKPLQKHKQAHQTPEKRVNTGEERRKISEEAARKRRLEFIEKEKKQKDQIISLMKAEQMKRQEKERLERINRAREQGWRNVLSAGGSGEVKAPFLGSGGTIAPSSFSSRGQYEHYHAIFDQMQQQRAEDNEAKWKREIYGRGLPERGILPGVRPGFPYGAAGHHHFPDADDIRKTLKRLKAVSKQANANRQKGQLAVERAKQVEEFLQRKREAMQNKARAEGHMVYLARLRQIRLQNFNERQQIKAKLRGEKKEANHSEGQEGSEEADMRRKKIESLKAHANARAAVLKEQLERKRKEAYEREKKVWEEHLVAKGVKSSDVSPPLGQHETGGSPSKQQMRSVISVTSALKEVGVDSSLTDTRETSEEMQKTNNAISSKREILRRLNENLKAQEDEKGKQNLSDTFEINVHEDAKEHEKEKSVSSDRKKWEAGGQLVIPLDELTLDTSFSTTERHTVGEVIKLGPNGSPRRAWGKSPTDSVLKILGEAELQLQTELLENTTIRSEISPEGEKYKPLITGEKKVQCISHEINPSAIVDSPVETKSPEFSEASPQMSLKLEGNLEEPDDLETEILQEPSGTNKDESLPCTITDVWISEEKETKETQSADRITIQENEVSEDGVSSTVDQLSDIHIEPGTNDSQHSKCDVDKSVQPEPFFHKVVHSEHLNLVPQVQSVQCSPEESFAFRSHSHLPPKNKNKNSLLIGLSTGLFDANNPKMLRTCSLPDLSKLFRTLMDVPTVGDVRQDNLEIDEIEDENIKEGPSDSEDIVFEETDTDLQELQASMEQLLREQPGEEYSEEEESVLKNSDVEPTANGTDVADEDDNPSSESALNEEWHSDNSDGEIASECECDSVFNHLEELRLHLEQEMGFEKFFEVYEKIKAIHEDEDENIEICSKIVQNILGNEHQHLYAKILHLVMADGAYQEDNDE
Particulars: at 0.1 µM.

Assay [13] has as its target T5, Serine/threonine-protein kinase Nek1 (Homo sapiens). Particulars: at 1 µM.
Assay [14] deals with T6, Serine/threonine-protein kinase Nek2 (Homo sapiens) (UniProt P51955).
T6 sequence (whole entry): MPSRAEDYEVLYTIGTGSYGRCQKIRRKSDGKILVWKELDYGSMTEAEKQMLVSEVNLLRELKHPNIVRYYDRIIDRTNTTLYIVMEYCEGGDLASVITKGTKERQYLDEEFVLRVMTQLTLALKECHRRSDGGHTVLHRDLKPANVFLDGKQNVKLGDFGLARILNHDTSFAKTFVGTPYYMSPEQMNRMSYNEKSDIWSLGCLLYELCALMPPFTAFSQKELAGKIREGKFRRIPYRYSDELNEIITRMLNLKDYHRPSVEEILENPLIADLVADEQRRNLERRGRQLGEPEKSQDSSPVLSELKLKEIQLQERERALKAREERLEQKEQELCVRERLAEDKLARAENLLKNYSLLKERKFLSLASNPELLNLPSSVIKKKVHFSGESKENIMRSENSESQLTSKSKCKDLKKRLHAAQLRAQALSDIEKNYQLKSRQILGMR
Particulars: at 0.1 µM.

For assay [15], the target named is T6, Serine/threonine-protein kinase Nek2 (Homo sapiens). Conditions: at 1 µM.
Assay [16] addresses Serine/threonine-protein kinase Nek6 (Homo sapiens) (UniProt Q9HC98). Particulars: at 0.1 µM.
Assay [17] has the same target. Particulars: at 1 µM.
Assay [18] concerns the target Serine/threonine-protein kinase Nek7 (Homo sapiens) (UniProt Q8TDX7). Particulars: at 0.1 µM.
The target is the same in assay [19]. Particulars: at 1 µM.
In assay [20] the target is T7, Serine/threonine-protein kinase Nek9 (Homo sapiens) (UniProt Q8TD19).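 Note: reported value is the mean percent inhibition of NEK9.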
T7 sequence (whole entry): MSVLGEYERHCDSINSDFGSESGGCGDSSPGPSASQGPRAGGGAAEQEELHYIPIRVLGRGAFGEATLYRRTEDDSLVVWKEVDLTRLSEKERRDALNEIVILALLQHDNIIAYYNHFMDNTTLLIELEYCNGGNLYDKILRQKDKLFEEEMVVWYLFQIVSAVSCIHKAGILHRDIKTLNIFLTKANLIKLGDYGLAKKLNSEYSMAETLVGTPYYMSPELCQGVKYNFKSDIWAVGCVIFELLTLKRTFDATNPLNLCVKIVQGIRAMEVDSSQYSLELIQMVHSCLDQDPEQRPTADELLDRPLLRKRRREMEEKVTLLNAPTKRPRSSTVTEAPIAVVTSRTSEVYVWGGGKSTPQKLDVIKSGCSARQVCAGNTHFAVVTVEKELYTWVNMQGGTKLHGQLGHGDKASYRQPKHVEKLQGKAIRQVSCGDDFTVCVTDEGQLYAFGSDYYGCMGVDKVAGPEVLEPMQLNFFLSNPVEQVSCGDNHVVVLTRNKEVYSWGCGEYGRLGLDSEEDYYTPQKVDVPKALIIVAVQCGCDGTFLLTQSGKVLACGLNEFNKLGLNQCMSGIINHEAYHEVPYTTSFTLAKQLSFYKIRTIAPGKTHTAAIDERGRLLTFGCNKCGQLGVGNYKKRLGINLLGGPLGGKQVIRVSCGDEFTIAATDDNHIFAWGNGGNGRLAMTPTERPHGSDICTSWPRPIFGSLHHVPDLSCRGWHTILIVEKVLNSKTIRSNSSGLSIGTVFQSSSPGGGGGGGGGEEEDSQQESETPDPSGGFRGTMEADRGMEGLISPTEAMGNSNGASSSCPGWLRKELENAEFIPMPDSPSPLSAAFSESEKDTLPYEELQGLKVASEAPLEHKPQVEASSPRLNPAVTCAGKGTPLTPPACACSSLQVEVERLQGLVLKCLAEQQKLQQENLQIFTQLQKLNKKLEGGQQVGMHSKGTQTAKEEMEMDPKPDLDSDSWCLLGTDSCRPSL
Particulars: at 0.1 µM.

Sequence of Casein kinase II subunit alpha (Homo sapiens) (P68400 whole entry, looked up): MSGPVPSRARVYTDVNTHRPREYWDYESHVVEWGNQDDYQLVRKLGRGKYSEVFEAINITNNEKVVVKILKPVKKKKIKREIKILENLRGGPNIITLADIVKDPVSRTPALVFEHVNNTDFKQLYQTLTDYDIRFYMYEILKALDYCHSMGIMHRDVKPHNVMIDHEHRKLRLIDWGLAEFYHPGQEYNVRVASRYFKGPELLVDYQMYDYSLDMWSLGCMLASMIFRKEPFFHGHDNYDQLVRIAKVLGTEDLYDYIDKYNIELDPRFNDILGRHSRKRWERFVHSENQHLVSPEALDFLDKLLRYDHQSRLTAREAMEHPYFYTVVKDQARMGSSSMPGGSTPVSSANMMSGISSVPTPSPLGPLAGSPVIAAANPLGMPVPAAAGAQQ
Sequence of Serine/threonine-protein kinase Nek6 (Homo sapiens) (Q9HC98 whole entry): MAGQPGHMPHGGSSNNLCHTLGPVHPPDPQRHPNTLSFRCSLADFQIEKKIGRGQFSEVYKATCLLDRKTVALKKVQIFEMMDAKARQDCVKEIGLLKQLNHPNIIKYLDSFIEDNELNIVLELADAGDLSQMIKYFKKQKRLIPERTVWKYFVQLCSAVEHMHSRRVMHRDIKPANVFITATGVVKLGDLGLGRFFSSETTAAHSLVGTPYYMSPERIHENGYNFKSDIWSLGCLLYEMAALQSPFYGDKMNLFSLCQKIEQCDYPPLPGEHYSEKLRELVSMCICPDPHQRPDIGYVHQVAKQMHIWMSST
Sequence of Serine/threonine-protein kinase Nek7 (Homo sapiens) (Q8TDX7 whole entry, looked up): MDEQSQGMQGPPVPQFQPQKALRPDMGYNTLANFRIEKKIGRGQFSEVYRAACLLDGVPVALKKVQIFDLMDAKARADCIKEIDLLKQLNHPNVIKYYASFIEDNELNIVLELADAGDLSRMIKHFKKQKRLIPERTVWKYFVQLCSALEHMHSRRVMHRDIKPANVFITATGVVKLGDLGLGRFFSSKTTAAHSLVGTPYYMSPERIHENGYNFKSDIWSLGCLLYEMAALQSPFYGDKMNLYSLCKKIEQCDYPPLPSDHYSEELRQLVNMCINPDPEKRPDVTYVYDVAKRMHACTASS
Sequence of Sphingosine kinase 1 (Homo sapiens) (Q9NYA1 whole entry): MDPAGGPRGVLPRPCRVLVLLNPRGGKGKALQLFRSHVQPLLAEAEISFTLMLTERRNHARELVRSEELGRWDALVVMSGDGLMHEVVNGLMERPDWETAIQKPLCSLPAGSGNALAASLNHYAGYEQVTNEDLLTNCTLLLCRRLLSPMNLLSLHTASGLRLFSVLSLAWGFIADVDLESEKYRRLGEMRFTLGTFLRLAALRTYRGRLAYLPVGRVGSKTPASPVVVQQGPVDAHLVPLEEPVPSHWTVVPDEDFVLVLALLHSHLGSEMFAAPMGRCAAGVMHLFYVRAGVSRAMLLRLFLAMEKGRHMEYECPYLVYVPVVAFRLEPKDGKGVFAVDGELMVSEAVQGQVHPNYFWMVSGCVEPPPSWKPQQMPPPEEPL

As for `COC(=O)Nc1nc2cc(Oc3ccc(NC(=O)Nc4ccccc4)cc3)ccc2[nH]1`, the inhibition in assay [1] is 3.1%; in assay [2] it was -0.28%; in [3], 0.5%; in assay [4] it was 1.57%; in assay [5], 7.67%; in assay [6], 10.9%. Moreover, the inhibition in assay [7] was determined as 8.6%; in assay [8] it was 4.21%; in [9], 5.49%; in assay [10] it was 5.85%; in assay [11], 5.8%; in [12], 1.46%. Also, the inhibition is 1.92% in assay [13]; 3.05% in assay [14]; 1.76% in assay [15]; 3.54% in [16]; 0.95% in assay [17]; 2.02% in assay [18]. Further, the results for the inhibition in [19] and in assay [20] were 1.72% and 4.39%, respectively.
